PubChem BioAssay (NCI)
About 79,000 compounds went through this panel and 15% of them were active in at least one assay; those are over-represented in the sample as a whole. Unmarked numbers belong to inactive results. The source made the active and inactive calls. No stated cut-off is given here; in the data, active means growth inhibition above about 70%; inactive means the rest.

What was measured:
[1] = NCI Yeast Anticancer Drug Screen. Data for the rad52 strain (AID 147);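 further: 0% = growth of vehicle-treated control cultures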; details: S. cerevisiae rad52 mutant growth inhibition, active compounds read high
In short: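 Screen used a yeast mutant impaired in DNA repair. After compound exposure, growth was measured. Values reflect inhibition compared with vehicle-treated cells.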

[2] = NCI Yeast Anticancer Drug Screen. Data for the wt1 strain (AID 149);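 further: 0% = growth of vehicle-treated wt1 cultures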; details: S. cerevisiae wt1 strain (SPY 50644) growth inhibition, active compounds read high
In short: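 Measured: growth of wt1 yeast under compound versus vehicle treatment, reported as inhibition.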

[3] = NCI Yeast Anticancer Drug Screen. Data for the rad50EPP+ strain (AID 151);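 further: 0% = growth of vehicle-treated control cultures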; details: S. cerevisiae rad50 mutant strain, active compounds read high
In short: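 Exposing the rad50EPP+ strain to each compound, growth was compared with vehicle-only cultures to give inhibition.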

[4] = NCI Yeast Anticancer Drug Screen. Data for the mgt1 strain (AID 153); details: S. cerevisiae mgt1 mutant growth inhibition, active compounds read high
In short: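 Genetically defined yeast (mgt1) treated with compound; inhibition of growth expressed against vehicle-treated controls.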

[5] = NCI Yeast Anticancer Drug Screen. Data for the rad50 strain (AID 155);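 further: 0% = growth of vehicle-only cultures of the same strain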; details: S. cerevisiae rad50 strain growth inhibition, active compounds read high
In short: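 Growth of the mutant yeast was measured after compound exposure and referenced to vehicle-treated cultures.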

[6] = NCI Yeast Anticancer Drug Screen. Data for the mec2-1 strain (AID 157); details: S. cerevisiae mec2-1 strain, active compounds read high
In short: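 Readout is yeast growth inhibition, normalised to vehicle-treated controls, in the mec2-1 strain exposed to compound.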

[7] = NCI Yeast Anticancer Drug Screen. Data for the rad14 strain (AID 159);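 further: 0% = growth of vehicle-treated control cultures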; details: S. cerevisiae rad14 strain growth inhibition, active compounds read high
In short: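 Here, inhibition of yeast growth was measured after compound exposure, using a strain with a genetic defect in DNA damage repair and vehicle-treated cultures as the reference.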

[8] = NCI Yeast Anticancer Drug Screen. Data for the sgs1 mgt1 strain (AID 161);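 further: 0% = growth of cultures given vehicle only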; details: S. cerevisiae sgs1 mgt1 strain, active compounds read high
In short: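 Compounds are added to genetically altered yeast, and growth is compared with cultures given vehicle alone to give percent inhibition.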

[9] = NCI Yeast Anticancer Drug Screen. Data for the CLN2oe strain (AID 163);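 further: 0% = growth of vehicle-only control cultures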; details: S. cerevisiae CLN2oe strain, active compounds read high
In short: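 Values reflect how much compound exposure reduced yeast growth, referenced to vehicle-exposed cells. Assay organism is a strain with a defined genetic change affecting cell-cycle control.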

[10] = NCI Yeast Anticancer Drug Screen. Data for the cln2 rad14 strain (AID 165);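 further: 0% = growth equal to vehicle treated cultures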; details: S. cerevisiae cln2 rad14 strain, active compounds read high
In short: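 Relative to vehicle controls, growth inhibition of compound-treated cln2 rad14 yeast was recorded.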

[11] = NCI Yeast Anticancer Drug Screen. Data for the bub3 strain (AID 167); details: S. cerevisiae bub3 mutant strain, active compounds read high
In short: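 Whole-cell yeast assay. The mutant strain was incubated with compounds, and growth inhibition was determined by comparison with vehicle-treated cells.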

[12] = NCI Yeast Anticancer Drug Screen. Data for the wt2 strain (AID 169);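 further: 0% = growth of vehicle-treated yeast cultures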; details: S. cerevisiae wt2 strain growth inhibition, active compounds read high
In short: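 Values express reduction in yeast growth under compound treatment, referenced to vehicle-treated cells.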

[13] = NCI Yeast Anticancer Drug Screen. Data for the mlh1 strain (AID 171);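 further: 0% = growth of vehicle-treated control cultures of the same strain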; details: S. cerevisiae mlh1 strain growth inhibition, active compounds read high
In short: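 Steps: expose the defined-mutant yeast strain to compound; expose a parallel culture to vehicle; measure growth; express compound effect as inhibition relative to the vehicle culture.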

[14] = NCI Yeast Anticancer Drug Screen. Data for the sgs1 strain (AID 173);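 further: 0% = growth of vehicle-only control cultures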; details: S. cerevisiae sgs1 mutant, active compounds read high
In short: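 Treat defined-mutant yeast with compound; measure growth; calculate inhibition relative to vehicle-treated cells.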

[15] = NCI Yeast Anticancer Drug Screen. Data for the mlh1 rad18 strain (AID 175); details: S. cerevisiae mlh1 rad18 strain growth inhibition, active compounds read high
In short: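 Test agents were incubated with a yeast strain of defined genotype (DNA damage repair defect). Inhibition of growth was derived by comparison with vehicle-exposed cultures.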

[16] = NCI Yeast Anticancer Drug Screen. Data for the rad18 strain (AID 177); details: S. cerevisiae rad18 mutant growth inhibition, active compounds read high
In short: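 A genetically defined yeast mutant impaired in DNA damage repair was treated with test compounds, then its growth was measured against cultures receiving vehicle alone.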

[17] = at 5.0 µM (retest, dose inferred, filed as 0.5)
[18] = at 50.0 µM (retest, dose inferred, filed as 5.0)

## COc1ccc(C(=O)Oc2ccccc2Br)cc1
[1]; at 1.2 µM
  growth inhibition: 5%
[1]; at 3.7 µM
  growth inhibition: 6%
[1]; at 11.0 µM
  growth inhibition: 3%
[1]; at 33.0 µM
  growth inhibition: 19%
[1]; at 100.0 µM
  growth inhibition: 44%
[2]; at 1.2 µM
  growth inhibition: -5%
[2]; at 3.7 µM
  growth inhibition: -7%
[2]; at 11.0 µM
  growth inhibition: -10%
[2]; at 33.0 µM
  growth inhibition: -10%
[2]; at 100.0 µM
  growth inhibition: -3%
[3]; at 1.2 µM
  growth inhibition: 13%
[3]; at 3.7 µM
  growth inhibition: 22%
[3]; at 11.0 µM
  growth inhibition: 26%
[3]; at 33.0 µM
  growth inhibition: 35%
[3]; at 100.0 µM
  growth inhibition: 62%
[4]; at 1.2 µM
  growth inhibition: -8%
[4]; at 3.7 µM
  growth inhibition: -5%
[4]; at 11.0 µM
  growth inhibition: -7%
[4]; at 33.0 µM
  growth inhibition: -5%
[4]; at 100.0 µM
  growth inhibition: 25%
[5]; at 1.2 µM
  growth inhibition: 8%
[5]; at 3.7 µM
  growth inhibition: 7%
[5]; [17]
  growth inhibition: 5%
[5]; at 11.0 µM
  growth inhibition: 8%
[5]; at 33.0 µM
  growth inhibition: 28%
[5]; [18]
  growth inhibition: 64%
[5]; at 50.0 µM
  growth inhibition: 6.6%
[5]; at 100.0 µM
  growth inhibition: 62%
[6]; at 1.2 µM
  growth inhibition: -5%
[6]; at 3.7 µM
  growth inhibition: -8%
[6]; [17]
  growth inhibition: -20%
[6]; at 11.0 µM
  growth inhibition: -10%
[6]; at 33.0 µM
  growth inhibition: -7%
[6]; [18]
  growth inhibition: 8%
[6]; at 50.0 µM
  growth inhibition: 5.05%
[6]; at 100.0 µM
  growth inhibition: 20%
[7]; at 1.2 µM
  growth inhibition: 3%
[7]; at 3.7 µM
  growth inhibition: -1%
[7]; at 11.0 µM
  growth inhibition: -1%
[7]; at 33.0 µM
  growth inhibition: 10%
[7]; at 100.0 µM
  growth inhibition: 39%
[8]; [17]
  growth inhibition: 0%
[8]; [18]
  growth inhibition: 78% (active)
[8]; at 50.0 µM
  growth inhibition: 36.1%
[9]; at 1.2 µM
  growth inhibition: -4%
[9]; at 3.7 µM
  growth inhibition: -12%
[9]; at 11.0 µM
  growth inhibition: -18%
[9]; at 33.0 µM
  growth inhibition: -14%
[9]; at 100.0 µM
  growth inhibition: 9%
[10]; [17]
  growth inhibition: 0%
[10]; [18]
  growth inhibition: 16%
[10]; at 50.0 µM
  growth inhibition: -16.3%
[11]; at 1.2 µM
  growth inhibition: 3%
[11]; at 3.7 µM
  growth inhibition: 2%
[11]; [17]
  growth inhibition: 18%
[11]; at 11.0 µM
  growth inhibition: -2%
[11]; at 33.0 µM
  growth inhibition: 5%
[11]; [18]
  growth inhibition: 75% (active)
[11]; at 50.0 µM
  growth inhibition: 32.4%
[11]; at 100.0 µM
  growth inhibition: 19%
[12]; at 1.2 µM
  growth inhibition: -5%
[12]; at 3.7 µM
  growth inhibition: -13%
[12]; at 11.0 µM
  growth inhibition: -11%
[12]; at 33.0 µM
  growth inhibition: -10%
[12]; at 100.0 µM
  growth inhibition: 0%
[13]; at 1.2 µM
  growth inhibition: -1%
[13]; at 3.7 µM
  growth inhibition: 0%
[13]; at 11.0 µM
  growth inhibition: -2%
[13]; at 33.0 µM
  growth inhibition: 8%
[13]; at 100.0 µM
  growth inhibition: 39%
[14]; at 1.2 µM
  growth inhibition: -18%
[14]; at 3.7 µM
  growth inhibition: -13%
[14]; at 11.0 µM
  growth inhibition: -11%
[14]; at 33.0 µM
  growth inhibition: 3%
[14]; at 100.0 µM
  growth inhibition: 36%
[15]; [17]
  growth inhibition: 5%
[15]; [18]
  growth inhibition: 90% (active)
[15]; at 50.0 µM
  growth inhibition: 7.85%
[16]; at 1.2 µM
  growth inhibition: 1%
[16]; at 3.7 µM
  growth inhibition: 2%
[16]; at 11.0 µM
  growth inhibition: 1%
[16]; at 33.0 µM
  growth inhibition: 10%
[16]; at 100.0 µM
  growth inhibition: 53%
